Screens deposited in PubChem BioAssay by several laboratories.
PLK1 PBD inh: Plk1 polo box domain binding inhibitors, primary screen, biochemical, fluorescence polarization. Serine/threonine-protein kinase PLK1 (Homo sapiens), P53350. Plk1 PBD phosphopeptide binding. inhibition, %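 (tested at about 20 µM)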. hit rate 0.13% among 97,000. AID 693, 2007; in the data active = inhibition above about 34%, passing the limit was not always enough
CYP2C19 inh: blockers of cytochrome P450 2C19 activity – biochemical, luminescence, ADME assay, primary screen; P33261; CYP2C19 Supersomes, luciferin-H EGE luminescence, 30 min; inhibition, % at 5 µM; hit rate 21% among 96,000;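 active = CYP2C19 inhibition above a set limit at 5 µM in the primary screen, cut at about 50% in these data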;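 note: plate controls were negative control wells for no effect and 2.5 mM tranylcypromine positive control for full effect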
CYP2C9 act: human CYP2C9 activators, primary screen, biochemical, luminescence; recombinant CYP2C9, luciferin-H conversion; stronger effect = higher value; factor 1 = untreated enzyme, 0 = blocked; activation factor at 5 µM; hit rate 1.4% among 96,000; AID 1024, 2008;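 active = activation factor of 2 or more for CYP2C9 at a 5 µM dose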;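 note: 0 = sulfaphenazole-blocked wells and 1 = vehicle-only wells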
Target sequence (P11712 whole entry, looked up): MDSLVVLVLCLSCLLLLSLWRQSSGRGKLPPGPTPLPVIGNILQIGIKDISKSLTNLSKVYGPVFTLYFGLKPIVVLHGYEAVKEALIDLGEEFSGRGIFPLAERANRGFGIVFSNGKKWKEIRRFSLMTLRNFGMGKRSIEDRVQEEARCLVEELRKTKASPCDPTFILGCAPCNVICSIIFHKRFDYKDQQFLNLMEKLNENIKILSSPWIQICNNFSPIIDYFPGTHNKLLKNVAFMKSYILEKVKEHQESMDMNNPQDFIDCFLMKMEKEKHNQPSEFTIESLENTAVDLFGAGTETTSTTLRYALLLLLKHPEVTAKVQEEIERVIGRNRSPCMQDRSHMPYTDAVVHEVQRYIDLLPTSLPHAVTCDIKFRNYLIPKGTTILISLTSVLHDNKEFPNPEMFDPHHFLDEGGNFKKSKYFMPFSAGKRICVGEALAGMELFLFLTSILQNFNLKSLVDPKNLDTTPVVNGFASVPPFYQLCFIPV
CYP2C19 activ: human CYP2C19 activators, primary screen, biochemical, luminescence; Cytochrome P450 2C19 (Homo sapiens), P33261; recombinant CYP2C19, luciferin-H EGE luminescence; stronger effect = higher value; 0 = fully inhibited enzyme, 1 = untreated enzyme; activation factor at 5 µM; 96,000 tested, under 10 active; AID 1025, 2008;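 active = activation factor of at least 2 at 5 µM in the primary screen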;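 note: 0 = wells with 2.5 mM tranylcypromine and 1 = vehicle-only wells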
PLK1 inh: human PLK1 kinase inhibitors, primary screen, biochemical, TR-FRET | AID 619, 2007 | Serine/threonine-protein kinase PLK1 (Homo sapiens), P53350 | recombinant PLK1 kinase, TR-FRET peptide phosphorylation | inhibition, % at 10 µM | hit rate 0.53% among 97,000;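 active = inhibition of 50% or more in the single-concentration screen; inactive = inhibition below 50%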;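 note: 0% = DMSO max control and 100% = H-89 dihydrochloride min control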
CYP2C9 inh: blockers of cytochrome P450 2C9 activity – biochemical, luminescence, ADME assay, primary screen; AID 777, 2007; hit rate 20% among 96,000; CYP2C9 Supersomes, luciferin-H conversion; inhibition, % at 5 µM; P11712;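 active = blocking of liver enzyme CYP2C9 beyond about 50% at 5 µM, limit read from the data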
Starred values were filed as active, the others as inactive; . = no result shown. An excerpt weighted towards active compounds, which were near 28% of everything screened.

SMILES | PLK1 PBD inh | CYP2C19 inh | CYP2C9 act | CYP2C19 activ | PLK1 inh | CYP2C9 inh
COc1ccc(C2CC(c3ccc(F)cc3)Nc3nc(N)nn32)cc1 (configuration not stated) | . | 12 | 1.1 | 0.9 | . | -7
O=C(CN1C(=O)COc2ccccc21)N(Cc1cccnc1)Cc1ccccc1F | -8 | 40 | 0.5 | 0.6 | -9 | 54*
COc1ccc(-c2ccnc3nc(N4CCOCC4)nn23)cc1 | 6 | 17 | 0.7 | 0.8 | -22 | 31
O=C(C1CC1)N(CCN(Cc1ccccc1)C(=O)C1CC1)Cc1ccccc1 | -32 | 54* | 0.7 | 0.5 | -13 | 28
Cc1ccc(OCc2nn3c(-c4n[nH]c5c4CCC5)nnc3s2)cc1 | . | 8 | 0.8 | 0.9 | . | 18
CCOc1ncccc1C(=O)OCC(=O)Nc1cc(C(=O)OC)ccc1C(=O)OC | . | -2 | 0.8 | 1 | . | 16
CCOC(=O)N1CCN(S(=O)(=O)c2ccc(C(=O)Nc3nc4ccc(F)cc4s3)cc2)CC1 | -11 | 22 | 0.4 | 0.8 | -31 | 64*
Nn1c(SC/C=C/c2ccccc2)nnc1-c1ccco1 | -18 | 29 | 1.1 | 0.7 | -6 | -10
Cc1nn(-c2ccc(F)cc2)c2sc(C(=O)N3CCCCCC3)cc12 | 11 | 68* | 0.3 | 0.3 | -1 | 68*
CCc1cccc(CC)c1NC(=O)C1CC(=O)N(c2ccc3c(c2)OCCO3)C1 (configuration not stated) | -16 | 74* | 0.1 | 0.3 | -14 | 89*
CCOC(=O)c1ccc(N2C(=O)CC(N(Cc3ccc4c(c3)OCO4)C(=O)Nc3ccccc3)C2=O)cc1 (configuration not stated) | -13 | 81* | 0.1 | 0.2 | -9 | 89*
O=C(c1cc2cc(Cl)ccc2oc1=O)N1CCCC1 | -26 | . | . | . | 8 | .
Cc1noc(C)c1CN1C(=O)NC(Cc2ccccc2)(Cc2ccccc2)C1=O | 27 | 11 | 0.9 | 0.9 | -9 | 12
CC(CC(=O)NCc1ccccc1)C1CCCO1 (configuration not stated) | -6 | 49 | 0.4 | 0.5 | -7 | 60*
CCCn1nnnc1SCC(=O)NCc1ccc2c(c1)OCO2 | 6 | 66* | 0.5 | 0.3 | -7 | 53*
O=C(COc1ccccc1)NCc1ccccc1 | 10 | 74* | 0.9 | 0.3 | -15 | 9
C=CCn1c(Cc2csc(N)n2)nnc1SCc1ccc(C(=O)OC)cc1 | 5 | 94* | 0.3 | 0.1 | -18 | 73*
NS(=O)(=O)c1ccc(NS(=O)(=O)c2cccs2)cc1 | -3 | 8 | 0.8 | 0.9 | -4 | 22
CCCSc1nnc(-c2cccc(S(=O)(=O)N(C)C)c2)n1-c1cc(OC)ccc1OC | -23 | 77* | 0.1 | 0.2 | -22 | 86*
COc1ccc2c(CC(=O)N3CCN(S(=O)(=O)c4cccs4)CC3)coc2c1 | -6 | 90* | 0.7 | 0.1 | -4 | 34
CC(=O)c1c(N2CCC(C(N)=O)CC2)nc(=S)n(-c2ccccc2)c1C | -34 | 0 | 1 | 1 | 0 | -3
Cc1cc(C)cc(Oc2ccc(N)cc2)c1 | -10 | 82* | 1.8 | 0.2 | -17 | -77
CSc1ccc(C2C(C#N)=C(N)N(c3ccccc3)C3=C2C(=O)CCC3)cc1 (configuration not stated) | . | 74* | 0.1 | 0.3 | . | 90*
O=C(COc1ncnc2ccc(Br)cc12)NCc1ccc2c(c1)OCO2 | 17 | -5 | 0.8 | 1.1 | 19 | 18
Cc1ccc(S(=O)(=O)N2CCN(S(=O)(=O)c3ccc4c(c3)OCCO4)CC2)cc1 | -18 | -14 | 1.1 | 1.1 | -4 | -10
SMILES | PLK1 PBD inh | CYP2C19 inh | CYP2C9 act | CYP2C19 activ | PLK1 inh | CYP2C9 inh
CC1(C)NC(=O)N(CC(=O)OCC(=O)Nc2cccc(F)c2)C1=O | -20 | 49 | 0.6 | 0.5 | -5 | 39
CCNC(=S)NNC(=O)c1cc(-c2cc(C)ccc2C)nc2ccccc12 | 43 | 26 | 0.3 | 0.7 | -13 | 66*
CCc1cccc(C)c1NC(=O)CN1C(=O)c2ccccc2S1(=O)=O | -10 | 77* | 0.6 | 0.2 | 69* | 37
CC1(C(=O)O)CCC(C(=O)Nc2ccc(S(N)(=O)=O)cc2)C1(C)C (configuration not stated) | 1 | -17 | 1.2 | 1.2 | -18 | -18
Cc1nnc2sc(-c3cccc(NC(=O)c4cccnc4)c3)nn12 | -15 | 1 | 1 | 1 | -4 | 2
O=C(N/N=C\c1ccc(Cl)cc1)c1sccc1-n1cccc1 | 33 | 20 | 1 | 0.8 | -18 | 4
Cc1ccc(NC(=O)C2CCCN(S(=O)(=O)c3c(C)noc3/C=C/N(C)C)C2)cc1F (configuration not stated) | . | 0 | 0.9 | 1 | . | 15
Cc1ccc(NC(=O)NC2(C(=O)NCc3ccco3)CCCCC2)cc1 | -6 | 93* | 0.5 | 0.1 | -7 | 54*
CC(C)Oc1ccc(NC(=O)c2ccncc2)cc1 | 11 | 87* | 0.1 | 0.1 | -7 | 90*
O=c1c2ccccc2nc(SCc2cn3ccsc3n2)n1-c1ccccc1 | 15 | 84* | 0.1 | 0.2 | 9 | 94*
COc1ccccc1NC(=O)CSc1nnc(-c2ccncc2)o1 | -3 | 84* | 0.7 | 0.2 | -4 | 30
O=C(CSc1nnc(-c2ccccc2)o1)Oc1ccc(Br)cc1 | -4 | -2 | 1 | 1 | -10 | 1
CCC(=O)Nc1cc(-c2nn(C)c(=O)c3ccccc23)ccc1N1CCOCC1 | 1 | 34 | 0.4 | 0.7 | -4 | 62*
O=C(CNC(=O)c1ccco1)NCC(=O)OCc1cccc(C(=O)Oc2ccccc2)c1 | 1 | 41 | 0.7 | 0.6 | -6 | 30
CSC1=N/C(=C\c2ccc(C)o2)C(=O)S1 | -10 | 44 | 0.6 | 0.6 | 42 | 41
CCCC1(C(=O)OCC)NC(c2ccc(OC)cc2OC)C2C(=O)N(c3ccc4c(c3)OCCO4)C(=O)C21 (configuration not stated) | -13 | . | . | . | -5 | .
COc1cc2c(cc1OC)CN(CC(=O)Nc1ccccc1C#N)CC2 | 2 | 55* | 0.4 | 0.5 | -12 | 60*
COc1ccc(-n2nnnc2SCC(=O)Nc2nc3c(s2)CCCC3)cc1 | 2 | -14 | 1 | 1.1 | -3 | -4
